Data on one molecule can be found in PubChem BioAssay AID1159580 (chemical genetic matrix, 2015).

Each structure is given as a SMILES string. The campaign covered roughly 5,500 compounds. About 2,000 (36%) were called active. Not shown: some 18% with an inconclusive outcome. The list shows a part of the results. Values without a mark were called inactive. Cut-off read from the data, not from the text of the source: active = normalized growth mostly below about 0.91 (no sharp cut-off); inconclusive = no clear call, values can overlap the other calls; inactive = mostly above about 0.92.

The assay is described as follows: chemical genetic growth profiling, strain panel (AID 1159580).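 Note: tested at 20 µM; growth read once vehicle control cultures reached saturation at 30 °C; 1 = growth at the plate median or of vehicle wells; lower values mean less growth of the strain.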 The settings on record: S. cerevisiae deletion strains, growth OD.

Regarding `COc1ccc2c(c1OC)C(=O)O[C@H]2[C@@H]1c2cc3c(cc2CCN1C)OCO3`, the normalized growth is 1.01 (locus YAL013W, strain DEP1, hits give low values); 0.973 (locus YAL040C, strain CLN3, hits give low values); 1.01 (locus YCL061C, strain MRC1 (second series), hits give low values); 1.02 (locus YDR363W, strain ESC2, hits give low values); 1.03 (locus YER002W, strain NOP16, hits give low values); 0.428 (active) (locus YGR078C, strain PAC10, hits give low values). Moreover, the normalized growth by setting is: (locus YMR263W, strain SAP30, hits give low values) 1; (locus YNL197C, strain WHI3, hits give low values) 1.01; (locus YNL224C, strain SQS1, hits give low values) 0.996; (locus YNL322C, strain KRE1, hits give low values) 1.02; (locus YOR083W, strain WHI5 (second series), hits give low values) 1.07; (locus YPL055C, strain LGE1, hits give low values) 1.01.
